Screening results: PubChem BioAssay, National Center for Advancing Translational Sciences (NCATS)
The sample as a whole holds a higher share of hits than the screen did.
TbPYK inhibitor = blocks Trypanosoma brucei pyruvate kinase; Q57TT1; TbPYK enzyme, Kinase-Glo Plus ATP luminescence, 45 min; Potency, µM (doses to about 76.8 µM), for inactives: at the highest dose activity, negative = inhibition, hits mostly inhibitors; 410,000 compounds, 0.12% hits; AID 624173; also: potency is read from the fitted curve at half-maximal effect; % is scaled to controls: 0 for no effect and ±100 for the full control effect; nearly all actives have a fitted effect of over 50% in size
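Quantitative HTS: titrated library compounds versus trypanosomal pyruvate kinase in TEA buffer (pH 7.2) containing KCl, MgCl2, BSA and Tween-20. Reactions were initiated with ADP, 130 uM final. Kinase-Glo Plus luminescence was read after 45 min at RT.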
LmPK inhibitor = blocks Leishmania mexicana pyruvate kinase activity; 290,000 compounds, 0.37% hits; purified LmPK, Kinase-Glo ATP luminescence, 1 h; Potency, µM (doses to about 57.5 µM), for the others: at the top dose activity change, negative = inhibition, most hits filed as inhibitors; Q27686; AID 1721; also: potency is read from the fitted curve at half-maximal effect; % is scaled to controls: 0 for no effect and ±100 for the full control effect
Target sequence (Q27686 whole entry, looked up): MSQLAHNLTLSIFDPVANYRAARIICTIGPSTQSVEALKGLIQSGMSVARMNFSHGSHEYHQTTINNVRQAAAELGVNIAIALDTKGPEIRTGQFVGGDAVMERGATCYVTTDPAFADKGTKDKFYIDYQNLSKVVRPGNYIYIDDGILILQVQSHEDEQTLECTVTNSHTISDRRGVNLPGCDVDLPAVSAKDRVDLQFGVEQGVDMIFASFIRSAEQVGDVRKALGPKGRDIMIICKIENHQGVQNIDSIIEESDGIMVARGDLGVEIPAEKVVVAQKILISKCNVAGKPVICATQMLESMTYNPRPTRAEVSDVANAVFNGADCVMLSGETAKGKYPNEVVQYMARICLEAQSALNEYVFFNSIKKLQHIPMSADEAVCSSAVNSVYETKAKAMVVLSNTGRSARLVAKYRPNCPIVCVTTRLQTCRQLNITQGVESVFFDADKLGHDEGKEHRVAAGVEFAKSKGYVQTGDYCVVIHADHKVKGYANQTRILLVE
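In 50 mM imidazole pH 7.2 with 7 mM MgCl2, LmPK (0.1 nM) turned over PEP (0.5 mM) and ADP (0.1 mM) for 1 h at room temperature. Luciferase read-out of ATP.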
Shiga toxin inh = Shiga toxin inhibition; Vero cells, Shiga toxin protein synthesis inhibition reporter; inhibition, % at 38.7 µM; 290,000 compounds, 9.2% hits; AID 2315; in the data active = inhibition mostly above about 28%, no sharp cut-off; inactive = mostly below about 43%; also: 0% is about no effect
Sm TGR inh = S. mansoni TGR enzyme inhibition. 360,000 compounds, 3% hits. Potency, µM (top dose mostly 114 µM), for the others: at the top dose activity change, negative = inhibition, most hits filed as inhibitors. purified TGR, DTNB reduction, TNB absorbance 405 nm. Q962Y6. AID 485364; also: potency is read from the fitted curve at half-maximal effect; % is scaled to controls: 0 for no effect and ±100 for the full control effect; nearly all actives have a fitted effect of over 60% in size
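First, TGR (20 nM dispensed) and NADPH were mixed with compound. Second, a 15 min room-temperature incubation followed. Third, further NADPH and then DTNB were added to start the reaction. Finally, TNB absorbance was monitored kinetically.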
Giardia FBPA inh = inhibitors of Giardia lamblia fructose-1,6-bisphosphate aldolase; A8B2U2; purified Giardia FBPA; Potency, µM (titrated, usually from 59.6 µM), for inactives: at the top dose activity, negative = inhibition, hits mostly inhibitors; 290,000 compounds, 0.71% hits; also: potency is read from the fitted curve at half-maximal effect; % is scaled to controls: 0 for no effect and ±100 for the full control effect; nearly all actives have a fitted effect of over 55% in size
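Giardia FBPA (40 nM reagent) was preincubated 10 min at RT with compound (up to 57.5 uM final), then substrate plus GAPDH/TPI/NAD/arsenate coupling system with diaphorase/resazurin was added; resorufin fluorescence (525/598 nm) was read after 20 min.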
Cycloheximide cs = counter-screen for Shiga toxin inhibitors: cycloheximide protein synthesis inhibition; cell reporter, cycloheximide protein synthesis inhibition counterscreen; max response, %; 300,000 compounds, 12% hits; in the data active = max response mostly above about 13%, no sharp cut-off; inactive = mostly below about 14%; also: read at 38.3 µM for the half of the compounds with a filed dose; 0% is about no effect
Starred values were filed as active, the others as inactive; [ ] = remark or other dose. Unless noted, calls follow the shape of the dose curve; as a rule, active = well fitted curve in the direction sought with a large enough effect; inconclusive = small, poorly fitted or top-dose-only effect, or another doubt; inactive = no such curve, though single readings can be large; an effect the other way counts as inactive or inconclusive.

How did CCC(CC)=NNc1cccc([N+](=O)[O-])c1 do in these assays?
TbPYK inhibitor: -13.4%; LmPK inhibitor: 5.4%; Shiga toxin inh: 10.5; Sm TGR inh: -22.9%; Giardia FBPA inh: -0.8%; Cycloheximide cs: -2.9

How did O=c1c(S(=O)(=O)c2ccccc2)cn(Cc2ccc(F)cc2)c2cc(N3CCCCC3)c(F)cc12 do in these assays?
TbPYK inhibitor: -3.2%; Sm TGR inh: -2.2%

What do the screens show for `Cc1oc2ncn(CC(C)C)c(=O)c2c1C(=O)NCCCN1CCC(C)CC1`?
TbPYK inhibitor: 1.5%; Sm TGR inh: -8.3%

How did O=C(NCCc1cccc(Cl)c1)c1cccnc1 do in these assays?
TbPYK inhibitor: -1.6%; LmPK inhibitor: 1.3%; Shiga toxin inh: 142.5*; Sm TGR inh: -0.3%; Giardia FBPA inh: -20.7%; Cycloheximide cs: 57.0*

How did N/C(=N\OC(=O)Oc1ccccc1)c1cccc([N+](=O)[O-])c1 do in these assays?
TbPYK inhibitor: 3.8%; LmPK inhibitor: 0.5%; Shiga toxin inh: -7.4; Sm TGR inh: 4.2%; Giardia FBPA inh: -1.0%; Cycloheximide cs: 7.0

How did Cc1ccc(NC(=O)C2CC(=O)Nc3ncnn32)c(C)c1 (stereo not drawn) do in these assays?
TbPYK inhibitor: 1.0%; LmPK inhibitor: -0.6%; Shiga toxin inh: -5.2; Sm TGR inh: 56.2µM*; Giardia FBPA inh: -1.3%; Cycloheximide cs: -2.9

How did O=C(N/N=C/c1ccccc1Cl)c1ccncc1 do in these assays?
TbPYK inhibitor: -11.6%; LmPK inhibitor: -2.1%; Shiga toxin inh: 4.0; Sm TGR inh: -15.8%; Giardia FBPA inh: -2.9%; Cycloheximide cs: 10.8

What do the screens show for `O=C(CSc1nnc(-c2cccnc2)n1Cc1ccco1)N1c2ccccc2Sc2ccccc21`?
TbPYK inhibitor: 0.7%; LmPK inhibitor: 0.3%; Shiga toxin inh: -3.8; Sm TGR inh: 25.1µM*; Giardia FBPA inh: -2.4%; Cycloheximide cs: -1.9

How did C/C(=N/N=C/c1ccccc1O)c1ccccc1O do in these assays?
TbPYK inhibitor: 0.0%; LmPK inhibitor: -6.2%; Shiga toxin inh: 89.0*; Sm TGR inh: 15.6%; Giardia FBPA inh: 3.7%; Cycloheximide cs: 43.4*

What do the screens show for `COC(=O)c1ccc(-c2ccc(/C=N/N3C(=O)C4C5C=CC(C6CC56)C4C3=O)o2)cc1` (stereo not drawn)?
TbPYK inhibitor: -14.2%; LmPK inhibitor: -3.7%; Shiga toxin inh: 131.6*; Sm TGR inh: -28.0%; Giardia FBPA inh: -17.9%; Cycloheximide cs: 75.0*

How did Cc1nc(NCc2ccccc2)c2nc(-c3ccccc3)n(CCN3CCCCC3)c2n1 do in these assays?
Giardia FBPA inh: 7.3%

How did O=c1[nH]c(-c2ccccc2)nn1-c1ccc(Br)cc1Br do in these assays?
TbPYK inhibitor: -2.4%; LmPK inhibitor: 3.5%; Shiga toxin inh: 5.0; Sm TGR inh: 9.4%; Giardia FBPA inh: -7.7%; Cycloheximide cs: 0.4

Results for O=C(CSc1ccccn1)Nc1ccc(Br)cn1 ?
TbPYK inhibitor: 0.9%; LmPK inhibitor: -2.3%; Shiga toxin inh: 66.9; Sm TGR inh: -5.1%; Giardia FBPA inh: 2.0%; Cycloheximide cs: 21.2*

How did O=C(Cn1c(=O)oc2cc(S(=O)(=O)NCc3ccccc3)ccc21)N(CCO)Cc1ccccc1 do in these assays?
TbPYK inhibitor: -4.6%[15.4 µM]; Sm TGR inh: -1.0%

What do the screens show for `CC(=O)c1sc(NC(=O)c2cccc(C)c2)nc1C`?
TbPYK inhibitor: 2.3%; LmPK inhibitor: inconclusive; Shiga toxin inh: 68.2*; Sm TGR inh: -4.9%; Giardia FBPA inh: -7.5%; Cycloheximide cs: 43.3*

What do the screens show for `CCOc1ccc(NC(=O)c2cccc(NC(=O)c3ccccc3)c2)cc1`?
TbPYK inhibitor: -2.3%; LmPK inhibitor: -3.2%; Shiga toxin inh: 53.1*; Sm TGR inh: 8.6%; Giardia FBPA inh: 0.7%; Cycloheximide cs: 17.2*

What do the screens show for `CCOc1ccc(C(=O)Nc2cc(-c3cn4cccnc4n3)ccc2C)cc1OCC`?
TbPYK inhibitor: -2.7%; Sm TGR inh: 1.2%

Results for CN(CC(=O)O/N=C(\N)c1ccc([N+](=O)[O-])cc1)S(=O)(=O)c1ccc2ccccc2c1 ?
TbPYK inhibitor: 0.2%; LmPK inhibitor: 2.4%; Shiga toxin inh: -9.3; Sm TGR inh: 3.4%; Giardia FBPA inh: 1.9%; Cycloheximide cs: -1.6

How did Cc1ccccc1NC(=O)c1cccnc1 do in these assays?
TbPYK inhibitor: -0.7%; LmPK inhibitor: -3.5%; Shiga toxin inh: -1.0; Sm TGR inh: 5.7%; Giardia FBPA inh: 12.4%; Cycloheximide cs: -2.8

What do the screens show for `Cc1ccnc(NC(c2cccc(O)c2)c2ccc3ccc(C)nc3c2O)c1` (stereo not drawn)?
TbPYK inhibitor: 14.4%; Sm TGR inh: 1.58µM*

What do the screens show for `CCc1cccc(C)c1NC(=O)C1CCN(S(=O)(=O)c2c(C)noc2/C=C/c2c(C)cc(C)cc2C)CC1`?
TbPYK inhibitor: 2.2%; Sm TGR inh: 3.5%

How did CC(Oc1ccccc1Br)C(=O)N1CCc2ccccc21 (stereo not drawn) do in these assays?
TbPYK inhibitor: 0.7%; LmPK inhibitor: 3.7%; Shiga toxin inh: 79.0*; Sm TGR inh: 10.7%; Giardia FBPA inh: -5.2%; Cycloheximide cs: 51.0*

How did COc1ccc(-c2cc(C(=O)NN)[nH]n2)cc1 do in these assays?
TbPYK inhibitor: -0.6%; LmPK inhibitor: -4.0%; Shiga toxin inh: active; Sm TGR inh: 2.2%; Giardia FBPA inh: 2.9%; Cycloheximide cs: 22.1*

Results for C/C(NC(=O)c1ccccc1)=C1/C(=O)CC2C1C2(C)C (stereo not drawn) ?
TbPYK inhibitor: -8.5%; LmPK inhibitor: -1.6%; Shiga toxin inh: 119.0*; Sm TGR inh: 13.2%; Giardia FBPA inh: 7.6%; Cycloheximide cs: 43.2*

How did C=CCNc1ncnc2c1cnn2-c1ccc(C)cc1C do in these assays?
TbPYK inhibitor: 2.6%; LmPK inhibitor: 12.0%; Shiga toxin inh: 66.8*; Sm TGR inh: -11.1%; Giardia FBPA inh: -17.2%; Cycloheximide cs: 24.6*

Results for CCC(=O)N1CCc2cc(Br)cc(S(=O)(=O)N3CCCC(C(=O)Nc4cccc(Cl)c4C)C3)c21 (stereo not drawn) ?
TbPYK inhibitor: 7.3%; Sm TGR inh: 5.3%

What do the screens show for `COC(=O)c1ccc(C(NC(=O)OCc2ccccc2)/C(=C/[C@@H](C)C(=O)NCc2cc(F)cc(F)c2)c2cccnc2)cc1` (stereo partly drawn)?
Giardia FBPA inh: 1.9%
